Most compounds without a hit are left out; they make up all but 3.4% or so of the library.
CendR NRP1 mod = alters CendR peptide binding to human NRP-1; O14786; actives 0.85% (n = 360,000); inhibition, % at 25 µM; FAM-RPARPAR peptide binding to NRP-1, fluorescence polarization;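 active means inhibition or corrected inhibition above about 18%, plus a signal ratio from 0.5 to 1.5, limit read from the data, passing the limit was not always enough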
KLK7 zymogen act = activators of human kallikrein-7 zymogen; activation, % at 7 µM; purified proKLK7, EDANS-DABCYL substrate fluorescence; 100% is mature enzyme control, 0% vehicle; P49862; AID 652039; actives 0.9% (n = 370,000);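 active means activation above the mean of all tested compounds plus 3 SD, computed per campaign excluding outliers beyond control limits, cut at about 13% in these data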
Target sequence (P49862 whole entry, looked up): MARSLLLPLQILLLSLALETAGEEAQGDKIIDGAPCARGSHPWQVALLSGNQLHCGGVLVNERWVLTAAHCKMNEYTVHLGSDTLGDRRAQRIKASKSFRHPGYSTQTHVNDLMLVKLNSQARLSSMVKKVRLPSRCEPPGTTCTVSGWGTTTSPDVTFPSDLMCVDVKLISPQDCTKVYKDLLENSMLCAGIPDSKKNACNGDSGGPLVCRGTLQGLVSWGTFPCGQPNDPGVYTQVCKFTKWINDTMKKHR
ADAM10 inh = ADAM10 inhibition, QFRET primary screen | O14672 | recombinant ADAM10, EDANS/DABCYL FRET peptide cleavage, 3 h | inhibition, % at 7 µM | actives 0.62% (n = 370,000) | AID 720582;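 active means inhibition above a per-campaign cutoff equal to the mean of compounds falling between control-based bounds plus 3 SD, cut at about 20% in these data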
ADAM17 inh = inhibits human ADAM17. P78536. recombinant ADAM17, EDANS/DABCYL FRET peptide cleavage. inhibition, % at 6.95 µM. actives 0.83% (n = 370,000). AID 720648;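 active means inhibition above the mean of compounds lying between control limits plus 3 SD, set per campaign, cut at about 8.5% in these data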
sPLA2-III inh = Inhibits HGIII-sPLA2 liposome hydrolysis, primary screen | Q9NZ20 | QFRET BODIPY PC-A2 liposome hydrolysis, fluorescence | inhibition, % at 12.2 µM | actives 0.56% (n = 370,000) | AID 743126;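 active means inhibition above mean plus 3 SD of compounds lying within the high and low control bounds, cut at about 19% in these data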
KLK7 act conf = proKLK7 activation, confirmation; purified proKLK7, EDANS-DABCYL substrate fluorescence; scaled: vehicle 0, mature enzyme 100; activation, % at 7 µM; actives 68% (n = 3,200); AID 686949; shares compounds with KLK7 zymogen act;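 active means activation, as change over the incubation, above the mean of all tested compounds plus 3 SD, cut at about 13% in these data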
EDANS interfere = counter-screen for kallikrein-7 activators: EDANS-DABCYL optical interference; shares compounds with KLK7 zymogen act; EDANS-DABCYL substrate fluorescence interference, no enzyme, 4 h; solvent 0%, active enzyme control 100%; activation, % at 7 µM; actives 80% (n = 3,200); AID 686952;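 active means activation above the all-compound mean plus 3 SD, ignoring values outside control-based bounds, cut at about 4.8% in these data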;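 further: value is the 4 h activation minus the activation read at time zero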
K7 EDANS ctr = optically interferes with EDANS-DABCYL fluorescence, kallikrein-7 activator counter-screen. actives 20% (n = 250). EDANS-DABCYL peptide fluorescence interference, no enzyme. AID 720493. EC50, µM. shares compounds with KLK7 zymogen act;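 active means compounds that raise the fluorescence signal in this interference counterscreen, with EC50 at or below 10 µM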;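 further: intact quenched peptide substrate alone read at 355 nm excitation and 520 nm emission; signal is fluorescence gain from T0 to T4 after four hours at room temperature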
Hits are given with their value; – = inactive; · = not tested or not shown.

SMILES	CendR NRP1 mod	KLK7 zymogen act	ADAM10 inh	ADAM17 inh	sPLA2-III inh	KLK7 act conf	EDANS interfere	others
Cc1cccc(CN2CCN(C3CN(Cc4cn(Cc5ccc(C(F)(F)F)cc5)nn4)S(=O)(=O)C3)CC2)c1 (stereo not given)	·	–	–	–	–	·	·
CCCCNC(=O)C[C@@H]1C(=O)N2CCCC3=C2[C@@]1(C(=O)OC)CCCC3	·	–	–	–	–	·	·
CCN1C=C(C(=O)OC)C(c2cccc(OC)c2OC)C(C(=O)OC)=C1	–	45	–	–	–	76	74
CC(C)CC(=O)Nc1ccc(-c2cn3cccnc3n2)cc1	–	70.4	–	–	–	66.4	68.3
COc1ccccc1NC(=S)N1C2CCC1CC(NC(=O)NC13CC4CC(CC(C4)C1)C3)C2 (stereo not given)	–	–	–	–	–	·	·
CCN(CC)CCN1C(=O)c2ccccc2NC1c1ccc(F)cc1 (stereo not given)	–	92	–	–	–	37	34
CCCc1c(C)nc(N2CCN(c3ccccc3OC)CC2)[nH]c1=O	32	–	–	–	–	·	·
Cn1c(=O)cc(OCCCC(=O)Nc2cc(C(F)(F)F)ccn2)c2ccccc21	·	·	–	–	–	·	·
COc1ccc2c(c1)C[C@@H]1CC(C)(C)CN1S2(=O)=O	·	·	–	–	–	·	·
CC(C)(N[C@@H](Cc1c[nH]c2ccccc12)C(=O)NCCc1c[nH]c2ccccc12)C(=O)NC1CCCCC1	·	·	–	–	–	·	·
CC(C)CN1C(=O)C[C@]2(C(=O)N(C)c3ccc(NC(=O)C(C)(C)C)cc32)C1c1ccccc1 (stereo not given in full)	·	–	–	–	–	·	·
COC(=O)[C@]12C[C@H](CC(=O)N3CCSCC3)C(=O)N(Cc3ccc(Cl)cc3Cl)C1=C[C@H](COCc1ccccc1)O[C@@H]2C	·	–	–	–	–	·	·
CN(C)c1ccc(C2Nc3ccccc3C(=O)N2CCCN2CCOCC2)cc1 (stereo not given)	–	–	–	–	–	·	·
COc1ccc2c(c1)cc1n2CCN=C1NCCO	–	17	–	–	–	20	27
c1ccn(-c2ccc(-c3noc(CCc4ccncc4)n3)cc2)c1	·	–	–	–	–	·	·
Cc1ccc(-c2cc(C(=O)OCC(=O)N(C)C3CCS(=O)(=O)C3)c3ccccc3n2)o1 (stereo not given)	–	134.9	–	–	–	14.5	11.4	K7 EDANS ctr=6.97
COc1ccc(Cn2ccc3ccc(-c4ccc5ccn(C(=O)C6CC6)c5c4)cc32)cc1	·	–	–	–	–	·	·
COc1ccc(Cl)cc1NC(=O)CCc1nc(-c2ccccc2F)no1	46	–	–	–	–	·	·
CCCc1cc(NCc2ccccn2)n2c(nc3ccccc32)c1C#N	–	–	–	–	–	·	·
COc1cccc(OCCNC(=O)Nc2cc(F)c(F)cc2Cl)c1	25	–	–	–	–	·	·
O=C(COc1ccc(Cl)cc1)Nc1c(-c2cccs2)nc2ccccn12	–	13	–	–	–	–	–
O=C1C(=O)N(Cc2ccncc2)C(c2cccc(O)c2)/C1=C(\O)c1ccc2c(c1)OCCO2 (stereo not given)	–	15	–	–	–	–	7.4
COc1ccccc1NC(=O)N1CCC(c2nc3cc(C)c(C)cc3[nH]2)CC1	–	–	–	–	–	·	·
Cn1c(=O)c2cc(NC(=O)CCc3ccccc3)ccc2n1Cc1cccc(C(F)(F)F)c1	–	–	–	–	–	·	·
CC(C)NC[C@H](O)c1ccc(O)c(O)c1	–	47	–	–	–	49	51
SMILES	CendR NRP1 mod	KLK7 zymogen act	ADAM10 inh	ADAM17 inh	sPLA2-III inh	KLK7 act conf	EDANS interfere	others
CN(Cc1ccccc1)Cc1c(O)ccc2ccccc12	–	–	–	–	–	·	·
Fc1ccc(CN2CCN(c3ncc(Cc4ccccc4)cn3)CC2)c(Cl)c1	·	–	–	–	–	·	·
O=C(CSc1ccccc1)NC1CCCCN(Cc2ccc(Cl)cc2)C1=O (stereo not given)	·	–	–	–	–	·	·
O=C(N[C@H]1C[C@@H]2O[C@@H](CO)CC[C@@H]2O[C@@H]1CCc1ccc(-c2cccnc2)cc1)c1cccc(F)c1	·	–	–	–	–	·	·
Cc1ccccc1C1=NC(c2ccc(F)cc2F)ON1 (stereo not given)	22	–	–	–	–	·	·
CCCCOCCCNC(=O)C[C@H]1C[C@@]2(C(=O)OC)C(=C[C@H](C(C)C)O[C@@H]2C2CC2)N(CCC2=CCCCC2)C1=O	·	–	–	–	–	·	·
C=CCN1CCc2c(cc(O)c(O)c2Cl)C(c2ccccc2)C1 (stereo not given)	–	–	–	–	–	·	·
COc1ccccc1-c1coc2c(CN(C)C)c(O)ccc2c1=O	–	50.5	–	–	–	78.1	70.2
COc1cccc(NC(=O)CSc2nc3c(sc4ccccc43)c(=O)n2CCN(C)C)c1	–	14.4	–	–	–	–	–
COc1cccc(NC(=O)Nc2nc3ncccn3c2-c2ccc(C(F)(F)F)cc2)c1	·	–	–	–	–	·	·
CCOCC(=O)Nc1ccc(-c2cn3cccnc3n2)cc1	–	39.0	–	–	–	67.1	78.8
Cc1cc(=O)oc2cc(O)cc(O)c12	–	66	–	–	–	67	76
COC(=O)[C@]12C[C@H](CC(=O)N3CCN(C(=O)c4ccco4)CC3)C(=O)N(CCc3ccc(OC)c(OC)c3)C1=C[C@H](COCc1ccccc1)O[C@@H]2C	·	–	–	–	–	·	·
CCN(C(=O)COC(=O)c1cc(-c2ccc(C)o2)nc2ccccc12)C1CCS(=O)(=O)C1 (stereo not given)	–	174.2	–	–	–	202.2	186.8
Cc1cc(C)c2nc(N3C(=O)C(O)=C(C(=O)c4ccco4)C3c3cccc(O)c3)sc2c1 (stereo not given)	–	14	–	–	–	20	22
COc1ccc(OCCNC(=O)Nc2cc(F)c(F)cc2Cl)cc1	–	–	–	–	–	·	·
Cc1cc(-c2nc3ncccc3o2)ccc1N	–	40.2	–	–	–	66.9	67.3
COc1cccc(C(=O)N[C@H](C(=O)N2CCC[C@H]2C(=O)NCCc2ccccc2Cl)c2ccccc2)c1	·	–	–	–	–	·	·
O=C(NCC(c1ccccc1)c1ccccc1)[C@H](Cc1c[nH]c2ccccc12)NC1(C(=O)NC2CCCCC2)CCCCCC1	·	·	–	–	–	·	·
Cn1c(-c2cc3ccc(OC(=O)C(C)(C)C)cc3oc2=O)nc2ccccc21	–	34	–	–	–	62	60
Cc1cc(C)nc(N2CCC(C(=O)N(C)CCc3ccccn3)CC2)n1	·	–	–	–	–	·	·
CCN(CC)CCN1C(=O)c2ccccc2NC1c1ccccc1F (stereo not given)	–	74	–	–	–	26	38
CCOC(=O)N1CCC2(CC1)NC(=O)c1ccccc1N2	–	21.0	–	–	–	30.0	24.3	K7 EDANS ctr=–
